Results filed as inconclusive are left out. Entries that show only a call come without a potency. Unmarked numbers belong to inactive results. Calls of active or inactive are those of the source. The call rests on the fitted dose curve.
Potency means the concentration at half of the fitted maximal effect.

The assay in a line: qHTS assay to identify small molecule agonists of H2AX - cell viability counter screen (AID 1224847). Further: nearly all actives have a fitted effect of over 30% in size.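 On activity change, negative = cytotoxicity: wild-type CHO-K1 cells; top concentration of the series differs between compounds.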 The note with it: CHO-K1 viability, CellTiter-Glo luminescence, 3 h; series mostly up to 154 µM; activity change, negative = cytotoxicity: at the top concentration. The procedure, abridged: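 CHO-K1 wt, 1000 cells/well, o/n 37C; cpds 15 conc, 3 h 37C, 0.76% DMSO; CellTiter-Glo, 30 min RT, luminescence.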
For the compound `C=CC(N)=O`, the Potency entry was “inactive”.

Take `O=c1ccc(=O)[nH][nH]1`: the Potency result is “inactive”.

Consider `CN(C)[C@@H]1C(=O)C(C(N)=O)=C(O)[C@@]2(O)C(=O)C3=C(O)c4c(O)cccc4[C@@](C)(O)[C@H]3C[C@@H]12`, for which the Potency entry is “inactive”.

Turning to `O=[N+]([O-])c1ccccc1`, the Potency entry is “inactive”.

Regarding `CC1C=[C-]C=C1.[C-]#[O+].[C-]#[O+].[C-]#[O+].[Mn]`, the Potency entry is “inactive”.

Consider `CCCN(CCC)N=O`, for which the Potency result was “inactive”.

Regarding `C1CN2CCN1CC2`, the Potency result is “inactive”.

Consider `[N-]=[N+]=[N-]`, for which the Potency result is “inactive”.

Regarding `CC(Br)C(=O)O` (stereo not drawn), the Potency entry was “inactive”.

Take `CC(C)(Cl)Cl`: the Potency result is “inactive”.

Take `CCNc1nc(NC(C)(C)C)nc(SC)n1`: the Potency entry was “inactive”.

Regarding `O=NN1CCCCCCC1`, the Potency entry was “inactive”.

In the case of `CC(=O)C=C(C)C`, the Potency entry is “inactive”.

For the compound `OCCN(CCO)CCO`, the Potency entry is “inactive”.

With `Nc1c(Cl)c(Cl)nc(C(=O)O)c1Cl`, the Potency entry was “inactive”.

Take `ClCc1cccnc1`: the Potency result was “inactive”.

For `Cc1[nH]c(=O)n(C(C)(C)C)c(=O)c1Cl`, the Potency result was “inactive”.

Consider `BrCCBr`, for which the Potency result is “inactive”.

On to `CCC(C)(CC)c1cc(NC(=O)c2c(OC)cccc2OC)on1`, for which the “activity change, negative = cytotoxicity” value is 0.0992%.

With `CN(C)N=O`, the Potency result was “inactive”.

Consider `Cc1ccc(N)cc1N`, for which the Potency entry is “inactive”.

As for `CCC[N+](=O)[O-]`, the Potency entry is “inactive”.

Turning to `CCC12COCN1COC2`, the Potency result is “inactive”.

Regarding `CC(C)(C)OOC(=O)c1ccccc1`, the Potency result is “inactive”.

Consider `CCOP(OCC)OCC`, for which the Potency entry is “inactive”.

As to `Nc1ccc(Br)cc1`, the Potency entry is “inactive”.

Take `CCOP(=S)(OCC)SCCSCC`: the Potency result was “inactive”.

As to `O=NN1CCCC1`, the Potency entry is “inactive”.

In the case of `C#CC(C)(C)NC(=O)c1cc(Cl)cc(Cl)c1`, the Potency result is “inactive”.

Consider `CCN(CC)CCO`, for which the Potency result was “inactive”.

As for `C=CCO`, the Potency result was “inactive”.

For the compound `CCCC1COC(Cn2cncn2)(c2ccc(Cl)cc2Cl)O1` (stereo not drawn), the Potency was 115 µM (active).

`C1CC2OC2CC1C1CO1` (stereo not drawn): the Potency entry is “inactive”.

The values above are taken from PubChem BioAssay (Tox21).
